Sampled rows, rich in hits. Any-hit rate of the full collection: about 7.9%.
KB-3-1 tox: kills parental KB-3-1 adenocarcinoma cells | KB-3-1 viability, CellTiter-Glo ATP luminescence, 72 h | Potency, µM (series often up to 46.1 µM), most hits filed as cytotoxic | 400,000 compounds, 1.4% hits; also: % is scaled to controls: 0 for no effect and ±100 for the full control effect; nearly all actives have a fitted effect of over 60% in size
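Luminescent ATP read-out (CellTiter-Glo) measures survival of drug-naive KB-3-1 cells after 72 h compound exposure at 37 °C. Titration series was screened from lowest to highest concentration, with DMSO vehicle plates as background controls.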
HT1080NT lethal: kills 2HG-producing HT-1080-NT fibrosarcoma cells. HT-1080-NT fibrosarcoma viability, CellTiter-Glo ATP luminescence, 48 h. 360,000 compounds, 1.6% hits. Potency, µM (highest dose often 46.1 µM), for inactives: top-dose activity, negative = less viability, hits mostly cytotoxic. AID 686970;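 also: NT is the 2HG producing partner of a matched IDH1 knockdown line; 0% = DMSO-treated cells and -100% = media-only wells without cells; nearly all actives have a fitted effect of over 55% in size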
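A 48-hour cytotoxicity screen used HT-1080-NT cells plated 2 hours before compound delivery. ATP-based CellTiter-Glo luminescence measured viability, normalized to DMSO and no-cell controls.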
KB-V1 cytotox: KB-V1 MDR subline cytotoxicity | KB-V1 MDR cells viability, CellTiter-Glo, 72 h | Potency, µM (doses to about 46.1 µM), usual class: cytotoxic | 400,000 compounds, 3.4% hits | AID 1347076; also: % is scaled to controls: 0 for no effect and ±100 for the full control effect; nearly all actives have a fitted effect of over 60% in size
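KB-V1 cells (P-gp-expressing MDR subline of KB-3-1) in phenol-red-free DMEM with 10% FBS were exposed to library compounds over a concentration series for 72 h at 37 degrees C. Viability read by CellTiter-Glo luminescence; concentration-effect curves fitted after normalization.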
MCF10A rerep: DNA re-replication induction in MCF 10a cells. MCF 10A DNA re-replication, Hoechst nuclear intensity, 48 h. Potency, µM (highest dose often 46.1 µM), inactives show at the top dose activity, positive = re-replication, usual class: activators. 350,000 compounds, 2.9% hits; also: % of control where 0% means no effect; nearly all actives have a fitted effect of over 50% in size
SW480 rerep: DNA re-replication induction in SW480 cells | AID 624297 | SW480 DNA re-replication, Hoechst DNA content imaging, 48 h | 340,000 compounds, 1.8% hits | Potency, µM (top dose mostly 46.1 µM), for inactives: at the highest dose re-replication activation, actives largely listed as activators; also: % of control where 0% means no effect; nearly all actives have a fitted effect of over 55% in size
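Cells (250 per well) received 23 nL compound or DMSO by pin tool and were kept 48 hr at 37 C, 5% CO2. Nuclei were then stained with Hoechst for 40 min and scanned for DNA content.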
HT1080 IDH1KD tx: toxicity to HT-1080 IDH1 knockdown cells (counter line). HT-1080 IDH1 knockdown viability, ATP luminescence, 48 h. Potency, µM (doses to about 46.1 µM), without a hit: at the top dose activity, negative = toxicity, most hits filed as cytotoxic. 360,000 compounds, 2% hits. AID 686971;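 also: 0% = DMSO wells and -100% = cell-free medium wells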
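In this qHTS, HT-1080 cells depleted of IDH1 are exposed for 48 h at 37 °C to compound titrations. Toxicity is scored from CellTiter-Glo luminescence, with DMSO as full viability and medium alone as none.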
Active calls of the source: *; i = inactive; ? = inconclusive; . = no result given. Calls follow the shape of the dose curve; as a rule, active = well fitted curve in the direction sought with a large enough effect; inconclusive = small, poorly fitted or top-dose-only effect, or another doubt; inactive = no such curve, though single readings can be large; an effect the other way counts as inactive or inconclusive. Potency is read from the fitted curve at half-maximal effect.

SMILES | KB-3-1 tox | HT1080NT lethal | KB-V1 cytotox | MCF10A rerep | SW480 rerep | HT1080 IDH1KD tx
O=C(CCNS(=O)(=O)c1ccc2c(c1)CCN2C(=O)C1CC1)Nc1ccc(F)cc1F | i | . | i | . | . | .
O=C(Nc1ccccc1F)c1cnn2c1NC(=C1CC1)C=C2C(F)F | . | 15% | . | . | . | 4%
COc1ccc(Cl)cc1NC(=O)c1nn(-c2ccc(C)cc2)c(=O)n(C)c1=O | i | . | i | . | . | .
Cc1ccccc1C(=O)c1cccn1CC(=O)NCCN1CCN(c2cccc(C)c2C)CC1 | ? | 23µM* | i | ? | ? | 21µM*
COc1nc(Nc2cccc(C)c2)nc(N2CCCCC2)n1 | i | 3% | ? | ? | 5% | 18%
COc1cc2c(-c3cc(Br)ccc3O)nc3c(c(C)nn3-c3ccccc3)c2cc1OC | i | . | i | . | . | .
O=c1oc2ccccc2cc1-c1nc2c(s1)CCCC2 | ? | -2% | ? | 1.2µM* | 1.2µM* | -3%
C=C(CC[C@]12OC(C(=O)O)C(O)(C(=O)O)C(C(=O)O)(O1)C(OC(=O)/C=C/[C@@H](C)C[C@@H](C)CC)C2O)[C@@H](OC(C)=O)[C@H](C)Cc1ccccc1 (stereo not given in full) | i | . | i | . | . | .
Brc1ccccc1CN1CCN(Cc2c[nH]c3ccccc23)CC1 | ? | 7.3µM* | ? | ? | -121% | 23µM*
CC(C(=O)NC1CCCC1)N1CCN(Cc2ccccc2)CC1 (stereo not given) | i | 16% | i | 0% | 0% | 5%
Cc1ccc(NC2=C(NCCO)C(=O)c3ccccc3C2=O)cc1 | ? | ? | i | 19% | ? | ?
Cc1ccc(-n2ncc3c(SCc4cccc(C)c4)ncnc32)cc1 | i | ? | i | 1% | -1% | ?
CCN(CC)c1ccccc1/C=C/[n+]1ccc(CCCCI)c2ccccc21 | 3.7µM* | . | ? | . | . | .
COC(=O)[C@H](CC(C)C)NS(=O)(=O)c1ccc(F)cc1Br | i | 7% | i | . | . | 13%
Cn1c(=O)oc2cc(S(=O)(=O)CCC(=O)N3CCN(c4cccc(Cl)c4)CC3)ccc21 | i | . | i | . | . | .
CNC(=S)N(Cc1ccco1)Cc1cc2cc(OC)c(OC)cc2[nH]c1=O | i | -10% | i | 2% | -7% | -2%
COc1cccc(NC(=O)C(CCSC)NC(=O)C2CCC(C)CC2)c1 (stereo not given) | i | . | i | . | . | .
Cc1oc2ccc(O)c(CN3CCOCC3)c2c1C(=O)Nc1ccc(C(C)C)cc1 | i | . | i | . | . | .
CC(C)(C)c1ccc(S(=O)(=O)/N=C2\C=C(NS(=O)(=O)c3ccccc3)C(=O)c3ccccc32)cc1 | i | 23µM* | i | -17% | ? | 16µM*
CCOc1ccc(CCN2C(=S)N([C@@H](Cc3ccc(O)cc3)CN3CCC[C@@H]3CN3C(=S)NC[C@@H]3Cc3ccc(O)cc3)C[C@@H]2Cc2ccc(O)cc2)cc1 | ? | 26µM* | i | . | . | 21µM*
CC(C)(C)NC(=O)c1cccc(NC(=O)CSc2ccc(Cl)cc2)c1 | ? | -1% | 15µM* | -3% | -147% | -10%
COc1cc(C(=O)Nc2ccc3c(c2)nc(C)n3C)cc(OC)c1OC | 4.1µM* | 6.5µM* | i | 25% | 15µM* | 9.2µM*
CC(=O)OC1(C(C)=O)CCC2C3CC(C(F)(F)F)C4=CC(=O)CCC4(C)C3CCC21C (stereo not given) | i | 18µM* | i | 159% | ? | 21µM*
NC(=S)Cc1ccccc1Cl | i | 0% | i | 0% | 18µM* | -1%
O=C(Nc1ccc(F)cc1)[C@H](Cc1ccccc1)N1Cc2ccccc2C1=O | i | . | i | . | . | .
CCOC(=O)C1CCN(C(=S)Nc2cccc(C)c2)CC1 | i | 7% | i | 5% | 23% | 26%
